The record followed here is PubChem BioAssay (Tox21).

A number with no mark means an inactive call. Calls of active or inactive are those of the source. Calls follow the shape of the dose curve; as a rule, active = well fitted curve in the direction sought with a large enough effect in the repeat runs; inconclusive = weak or mixed curves; inactive = flat fitted curve, though single readings scatter.
% is scaled to controls: 0 for no effect and ±100 for the full control effect.

The nature of the experiment: qHTS assay to test for compound auto fluorescence at 590 nm (red) in HepG2 cell free culture (AID 720684). Particulars: cell-free medium autofluorescence, red 540/590 nm; series mostly up to 91.3 µM. The method, boiled down:
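Ex 540 / Em 590 nm read of compound in cell-free MEM (10% FBS). Rose Bengal sodium reference.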
Turning to `C=C(C)C(=O)OCCC(F)(F)C(F)(F)C(F)(F)C(F)(F)C(F)(F)C(F)(F)F`, the result was inactive. Consider `COC1CCC=CO1` (stereo not given), for which the result was inactive. On the same count and under the same terms, the entry for `CNCc1ccc(NC(=O)c2c[nH]c3c2C(=O)CCC3)cc1` is “inactive”; for `N[C@@H](Cc1cc(I)c(O)c(I)c1)C(=O)O` it is “inactive”. On the same count and under the same terms, the result for `CNS(=O)(=O)c1cc(C(=O)N2CCC(CCN3C4CCC3CC(n3c(C)nc5ccccc53)C4)(c3cccc(F)c3)CC2)c(Cl)cc1F` (stereo not given) reads “inactive”; that for `O=[N+]([O-])c1ccc2ncccc2c1`, “inactive”; that for `C[C@@H]1[C@H](O)[C@@H](C)/C=C/C=C\C=C\C=C\C=C\C=C\C=C\[C@H](O[C@@H]2O[C@H](C)[C@@H](O)[C@H](N)[C@@H]2O)C[C@@H]2O[C@](O)(C[C@@H](O)C[C@@H](O)[C@H](O)CC[C@@H](O)C[C@@H](O)CC(=O)O[C@H]1C)C[C@H](O)[C@H]2C(=O)O` (stereo in doubt), “inactive”. `CC(C)(C)NCC(O)COc1cccc2c1C[C@H](O)[C@H](O)C2` (stereo not given in full): the fluorescence, % of Rose Bengal is -0.334% [at 18.6 µM].

With `Nc1ccn([C@H]2CS[C@@H](CO)O2)c(=O)n1`, the compound was called inactive. On the same count and under the same terms, the entry for `Cc1cc([N+](=O)[O-])ccc1N` is “inactive”.

For `CC1CCCO1` (stereo not given), the compound was classed as inactive. Still for that read-out and setting: the result for `O=C1OC(=O)c2c(Br)c(Br)c(Br)c(Br)c21` reads “inactive”. Same read-out and setting: the entry for `CC(C)COC(=O)c1ccc(O)cc1` is “inactive”; for `CN1CCCN(C(c2ccccc2)c2ccc(Cl)cc2)CC1` (stereo not given) it is “inactive”; for `O=C(O)c1ccc(O)cc1O` it is “inactive”. Still for that read-out and setting: the result for `Nc1cccc2c(N)cccc12` reads “inactive”; that for `C=CCOC(=O)COCCC(C)C`, “inactive”. Take `CC(C(=O)O)c1ccc(C(=O)c2cccs2)cc1` (stereo not given): the fluorescence, % of Rose Bengal was -0.362% [at 18.6 µM]. For the compound `COc1cc(OC)c2ccc(=O)oc2c1`, the result was inactive. Still for that read-out and setting: the entry for `CC(=O)N[C@@H](Cc1ccc(O)cc1)C(=O)O` is “inactive”; for `O=C(c1ccccc1)C1CCC1` it is “inactive”; for `CCCCCCCC(=O)OCCCCCC` it is “inactive”.

`CCSC(=O)N(CC)CC`: the call was inactive. The same measure, in the same setting: the result for `COc1ccc(C2C(=O)c3ccccc3C2=O)cc1` reads “inactive”.

Turning to `CCCCCCCC/C=C\CCCCCCCC(=O)OCCO`, the compound was called inactive. Same read-out and setting: the entry for `CCCCCc1ccco1` is “inactive”. On to `COc1ccc(CCN(C)CCCN2CCc3cc(OC)c(OC)cc3CC2=O)cc1OC`, for which the compound was classed as inactive. Still for that read-out and setting: the entry for `CC(C)(C)S` is “inactive”; for `O=C(Oc1ccccc1)c1ccc2ccccc2c1O` it is “inactive”.

Take `CC(=O)OCC(C)C`: the outcome was inactive.
